According to PubChem BioAssay (NCATS):
Results filed as inconclusive are left out. A call without a number means that no potency is given here. Activity calls are given as the source filed them. Calls come from the whole dose curve; as a rule, active = well fitted inhibition curve with a large enough effect; inconclusive = small, poorly fitted or top-dose-only effect; inactive = no such curve, though single readings can be large or run the other way.

Target: Retinaldehyde dehydrogenase 3 (Homo sapiens) (UniProt P47895)
Assay: qHTS for Inhibitors of the Aldehyde Dehydrogenase Family (ALDH1A3) Primary screen (AID 2061315)
Conditions: ALDH inhibition qHTS; series mostly up to 56 µM

Row | Compound | Potency
1 | N#CN1CCC(NC(=O)c2ccc(F)cc2)CC1 | inactive
2 | CC1=C(C(=O)Nc2ccccc2)C(c2ccccc2Br)N=C(Nc2nc3ccccc3o2)N1 (stereo unspecified) | inactive
3 | COc1ccc(C2=Nn3c(nnc3-c3ccccc3C)SC2)cc1OC | inactive
4 | CCOc1ccc(CNc2ccc(-c3nc4ccccc4[nH]3)cc2)cc1 | inactive
5 | Cc1cc(/C=C2/C(=O)Nc3ccccc32)cc(C)c1O | inactive
6 | COc1c(NS(=O)(=O)c2ccc(C)cc2)cccc1C(=O)Nc1nc(-c2ccccc2)cs1 | inactive
7 | COc1ccccc1NC(=O)c1cc(-c2ccc(C)c(C)c2)nc2ccccc12 | inactive
8 | CC(C)(C)c1ccccc1Nc1nc(C#N)nc(NC2CCCC2)n1 | inactive
9 | O=C1CCc2cc(S(=O)(=O)Nc3cccc(Cl)c3)ccc2N1 | inactive
10 | CC(C)(C)OC(=O)N[C@@H](Cc1ccc(O[S+](=O)([O-])c2cccc3cnccc23)cc1)C(=O)N1CCN(c2ccccc2)CC1 | inactive
11 | N#Cc1c(-c2ccccc2C(F)(F)F)nc2ccccc2c1NCc1ccc(-c2cccnc2)cc1 | inactive
12 | CNC(=O)C1=C(C)NC(Nc2nc3ccccc3o2)=NC1c1nn(C)cc1Cl (stereo unspecified) | inactive
13 | O=S(=O)(NCC1CCC(NS(=O)(=O)c2c(F)cccc2F)CC1)c1ccc2c(c1)OCCO2 (stereo unspecified) | inactive
14 | O=S(=O)(c1ccc(C(F)(F)F)cc1)N1CCN(S(=O)(=O)c2ccc3c(c2)OCCO3)CC1 | inactive
15 | COc1cccc(Nc2nn3c(=O)c4ccccc4nc3s2)c1 | inactive
16 | O=C1C2=C(CN1c1ccccc1)NC(Nc1nc3ccccc3o1)=NC2c1ccccc1Cl (stereo unspecified) | inactive
